Results published in the supplement of paper PMC6607015.
Counter-ions that a name gives are not always drawn.

Tests used:
Details in all cases: compound concentration in added solution (µM; 5 µl added to 20 µl cells): 10; 18 h
A431 [1] = experiment: LBPA endosome anti-LBPA integrated intensity (sum per cell), Z-score; higher = more LBPA staining
In short: (§1)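 Per-cell integrated LBPA or filipin intensity, whole-cell or within LBPA endosomes, is expressed as Z-scores normalised in AcuityXpress. HeLa MZ or A431 cells, 3,500 per well in 20 µl, sat on 5 µl of 10 µM compound solution in duplicate 384-well imaging plates for 18 h. They were then fixed in 4% PFA, stained, imaged in four 20× fields per well and segmented using MetaXpress.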

HeLa MZ [2] = experiment: as above
In short: as §1

A431 [3] = experiment: whole-cell filipin (free cholesterol) integrated intensity, Z-score; higher = more cholesterol staining
In short: as §1

HeLa MZ [4] = experiment: as above
In short: as §1

A431 [5] = experiment: filipin (cholesterol) integrated intensity within LBPA endosomes, Z-score; higher = more cholesterol in LBPA endosomes
In short: as §1

HeLa MZ [6] = experiment: as above
In short: as §1

SMILES | LBPA endosome anti-LBPA integrated intensity (z-score) (A431 [1]) | LBPA endosome anti-LBPA integrated intensity (z-score) (HeLa MZ [2]) | whole-cell filipin (z-score) (A431 [3]) | whole-cell filipin (z-score) (HeLa MZ [4]) | filipin (z-score) (A431 [5]) | filipin (z-score) (HeLa MZ [6])
CCC1NC(=O)c2cc(S(N)(=O)=O)c(Cl)cc2N1 (stereo not given) [Quinethazone] | -0.328 | -1.04 | 0.366 | 0.147 | -0.404 | -0.386
CC(CN(C)C)CN1c2ccccc2Sc2ccccc21 (stereo not given) [Trimeprazine tartrate] | 3.47 |  | 1.36 |  | 2.12 | 
CCN(CC)CCNc1ccc(CO)c2sc3ccccc3c(=O)c12 [Hycanthone] | 5.49 |  | 2.31 |  | 2.68 | 
COC(=O)Nc1nc2cc(C(=O)c3ccc(F)cc3)ccc2[nH]1 [Flubendazol] | -0.354 |  | -0.303 |  | -0.305 | 
CCN(CC)C(=S)SSC(=S)N(CC)CC [Disulfiram] |  | 0.205 |  | 0.0194 |  | -0.407
O=C(O)c1cc(-c2ccc(F)cc2F)ccc1O [Diflunisal] | -0.321 | -0.139 | -0.11 | -0.25 | -0.434 | -0.569
CN1C(C)(C)CCCC1(C)C [Pempidine tartrate] | -0.407 |  | -0.191 |  | -0.313 | 
CC(=O)OCC(=O)[C@@]12N=C(C)O[C@@H]1C[C@H]1[C@@H]3CCC4=CC(=O)C=C[C@]4(C)[C@H]3[C@@H](O)C[C@@]12C [Deflazacort] | -0.192 | 0.385 | 0.137 | 0.444 | -0.208 | -0.207
CC(=O)Oc1cc(C(F)(F)F)ccc1C(=O)O [Triflusal] | -0.556 | -0.553 | -0.393 | 0.0625 | -0.513 | -0.544
Fc1ccc([C@@H]2CCNC[C@H]2COc2ccc3c(c2)OCO3)cc1 [Paroxetine Hydrochloride] |  | 0.516 |  | -0.28 |  | 2.03
Cn1c(=O)c2nc[nH]c2n(C)c1=O [Theophylline monohydrate] | -0.668 | -1.36 | -0.516 | -0.207 | -0.57 | -0.492
CC(c1cc2ccccc2s1)N(O)C(N)=O (stereo not given) [Zileuton] | -0.514 | -0.465 | -0.358 | -0.366 | -0.391 | -0.425
CCCC1C(=O)N2C(N(C)C)=Nc3ccc(C)cc3N2C1=O (stereo not given) [Azapropazone] | -0.356 |  | 0.0445 |  | -0.348 | 
CC(=O)CC(c1ccccc1)c1c(O)c2ccccc2oc1=O (stereo not given) [Warfarin] | -0.409 | 0.393 | 0.206 | 0.0343 | -0.461 | -0.372
Nc1nc2n[nH]nc2c(=O)[nH]1 [Azaguanine-8] | -0.399 |  | -1.15 |  | -0.438 | 
CC(=O)OCC(=O)[C@@]1(O)CC[C@H]2[C@@H]3CCC4=CC(=O)CC[C@]4(C)[C@H]3[C@@H](O)C[C@@]21C [Cortisol acetate] | -0.325 | -0.845 | -0.384 | -0.119 | -0.306 | -0.404
CN[C@H]1CC[C@@H](c2ccc(Cl)c(Cl)c2)c2ccccc21 [Sertraline] |  | -0.719 |  | 0.938 |  | 3.15
CCOCCn1c(N2CCCN(C)CC2)nc2ccccc21 [Emedastine] | -0.464 | 0.747 | -0.629 | -0.502 | -0.536 | -0.461
CN1CCN(C(c2ccccc2)c2ccccc2)CC1 [Cyclizine hydrochloride] | -0.35 | 0.424 | -0.0386 | -0.181 | -0.285 | 0.0272
CN(Cc1cnc2nc(N)nc(N)c2n1)c1ccc(C(=O)N[C@@H](CCC(=O)O)C(=O)O)cc1 [Methotrexate] | -0.383 |  | 0.354 |  | -0.754 | 
